From the supplement of paper PMC13380429

How the values were obtained:
[1] = tested on: Vero E6 infected with SARS-CoV-2; test: morphology score (similarity to uninfected cells); higher = more like uninfected cells; settings: 24 h
[2] = tested on: Vero E6 infected with SARS-CoV-2; test: SARS-CoV-2 infection rate relative to infected DMSO; higher = more infection, active = 60 or less; settings: 24 h

SMILES | morphology score [1] | SARS-CoV-2 infection rate [2]
O=c1c(-c2ccc(O)cc2)coc2cc(O)ccc12 [daidzein] (10 µM) | 0.126 | 95% (inactive)
O=C1NC(=O)/C(=C/c2ccc(-c3ccc(F)cc3O)o2)S1 (10 µM) | 0.146 | 108% (inactive)
O=C(O[C@@H]1Cc2c(O)cc(O)cc2O[C@@H]1c1cc(O)c(O)c(O)c1)c1cc(O)c(O)c(O)c1 [epigallocatechin-gallate-(-)] (10 µM) | 0.156 | 100% (inactive)
C#C[C@]1(O)CC[C@H]2[C@@H]3CCc4cc(O)ccc4[C@H]3CC[C@@]21C (10 µM) | 0.128 | 102% (inactive)
O=C(O)c1ccc2c(c1)nc(Nc1cccc(Cl)c1)c1ccncc12 (10 µM) | 0.237 | 103% (inactive)
CN1CCc2cc3c(cc2[C@H]1[C@@H]1OC(=O)c2c1ccc1c2OCO1)OCO3 [bicuculline-(+)] (10 µM) | -0.0434 | 98% (inactive)
Cn1cc(C(=O)OCC2CCN(CCNS(C)(=O)=O)CC2)c2ccccc21 (10 µM) | 0.228 | 96% (inactive)
COCC1(CO)C(=O)C2CCN1CC2 (stereo unspecified) (10 µM) | 0.212 | 80.5% (inactive)
C[C@H](NCc1ccc(OCc2ccccc2F)cc1)C(N)=O [priralfinamide] (10 µM) | -0.175 | 114% (inactive)
CC(Cc1ccccc1)NCCC(c1ccccc1)c1ccccc1 (stereo unspecified) [prenylamine] (10 µM) | 0.878 | 19.5% (active)
Oc1ccc(OCc2ccccc2)cc1 [monobenzone] (10 µM) | -0.207 | 119% (inactive)
CC(Oc1c(Cl)cccc1Cl)C1=NCCN1 (stereo unspecified) [lofexidine] (10 µM) | -0.13 | 102% (inactive)
CSCC1CN(/N=C/c2ccc([N+](=O)[O-])o2)C(=O)O1 (stereo unspecified) [inimur] (10 µM) | 0.187 | 92% (inactive)
C[C@H](Nc1cc2c(-c3ccc4c(c3)OCO4)noc2cn1)c1ccccc1 (10 µM) | 0.191 | 84.5% (inactive)
CNC(=C[N+](=O)[O-])NCCSCc1ccc(CN(C)C)o1 [ranitidine] (10 µM) | -0.0967 | 111% (inactive)
COc1ccccc1OC(=O)C(C)c1ccc(CC(C)C)cc1 (stereo unspecified) [metoxibutropate] (10 µM) | 0.217 | 101% (inactive)
Cc1c(C(=O)NN2CCOCC2)nn(-c2ccc(Cl)cc2Cl)c1-c1ccc(I)cc1 (10 µM) | 0.11 | 87.5% (inactive)
CC[C@H](C)n1cc(C)c2c(C(=O)NCc3c(C)cc(C)[nH]c3=O)cc(-c3ccc(N4CCNCC4)nc3)cc21 (10 µM) | -0.212 | 109% (inactive)
C/C=C(/C)C(=O)O[C@H]1[C@H](OC(C)=O)[C@@]2(CO)C(CC1(C)C)C1=CCC3[C@@]4(C)CCC(O[C@@H]5O[C@H](C(=O)O)[C@@H](O[C@@H]6O[C@H](CO)[C@@H](O)[C@H](O)[C@H]6O)[C@H](O)[C@H]5O[C@@H]5O[C@H](CO)[C@@H](O)[C@H](O)[C@H]5O)[C@](C)(CO)C4CC[C@@]3(C)[C@]1(C)C[C@H]2O.C/C=C(\C)C(=O)O[C@H]1[C@H](OC(C)=O)[C@@]2(CO)C(CC1(C)C)C1=CCC3[C@@]4(C)CCC(O[C@@H]5O[C@H](C(=O)O)[C@@H](O[C@@H]6O[C@H](CO)[C@@H](O)[C@H](O)[C@H]6O)[C@H](O)[C@H]5O[C@@H]5O[C@H](CO)[C@@H](O)[C@H](O)[C@H]5O)[C@](C)(CO)C4CC[C@@]3(C)[C@]1(C)C[C@H]2O (stereo partly specified) [escin] (0.833333 µM) | -0.0809 | 118% (inactive)
O=C(O)C1=CO[C@@H](O[C@@H]2O[C@H](CO)[C@@H](O)[C@H](O)[C@H]2O)[C@@H]2C(CO)=CC[C@H]12 [Geniposidic acid] (10 µM) | -0.163 | 114% (inactive)
COc1c(C)c2c(c(O)c1C/C=C(\C)CCC(=O)O)C(=O)OC2 [mycophenolic-acid] (10 µM) | -0.0923 | 114% (inactive)
Nc1ncnc2nc(-c3ccc(N4CCOCC4)nc3)cc(-c3cccc(Br)c3)c12 (10 µM) | 0.0544 | 108% (inactive)
Cc1csc(-c2nnc(Nc3ccc(Oc4ncccc4-c4ccnc(N)n4)cc3)c3ccccc23)c1 (0.833333 µM) | 0.202 | 19.5% (active)
COc1ccc(C2CNC(=O)NC2)cc1O[C@H]1C[C@@H]2CC[C@H]1C2 [atizoram] (10 µM) | 0.369 | 93.5% (inactive)
Cn1c(=O)[nH]c2ncn(C)c2c1=O [paraxanthine] (10 µM) | 0.141 | 110% (inactive)
C=CC(C)(C)c1cc(/C=C/C(=O)c2ccc(O)cc2)c(OC)cc1O [licochalcone-A] (10 µM) | -0.0626 | 114% (inactive)
CCS(=O)(=O)N1CCC[C@@H]2CN3CCc4cc(OC)ccc4[C@@H]3C[C@@H]21 (10 µM) | 0.0669 | 102% (inactive)
Cc1ccc(C(=O)Nc2ccc(Oc3cc4cnn(C)c4cc3-c3cn[nH]c3)c(F)c2)c(=O)n1-c1ccc(F)cc1 (0.833333 µM) | 0.172 | 106% (inactive)
